Among all 370,000 compounds or so, about 2,600 (0.7%) were called active. This excerpt belongs to a sample that is enriched for actives. Unmarked numbers belong to inactive results.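 Rule for the calls: active = inhibition above a cutoff: mean of compounds within the control limits plus 3 SD of those (cut at about 17% in these data); inactive = the rest.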
target: Sialate O-acetylesterase (Homo sapiens) (UniProt Q9HAT2); assay: human SIAE inhibitors, primary screen, biochemical, fluorescence polarization, FP-Rh probe, 1536-well HTS (AID 1053197); conditions: SIAE FP-Rh probe binding, at 9.66 µM, active compounds read high;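 note: 0% = plate median of compound wells and 100% = probe without SIAE protein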
Sequence (Q9HAT2 whole entry, looked up): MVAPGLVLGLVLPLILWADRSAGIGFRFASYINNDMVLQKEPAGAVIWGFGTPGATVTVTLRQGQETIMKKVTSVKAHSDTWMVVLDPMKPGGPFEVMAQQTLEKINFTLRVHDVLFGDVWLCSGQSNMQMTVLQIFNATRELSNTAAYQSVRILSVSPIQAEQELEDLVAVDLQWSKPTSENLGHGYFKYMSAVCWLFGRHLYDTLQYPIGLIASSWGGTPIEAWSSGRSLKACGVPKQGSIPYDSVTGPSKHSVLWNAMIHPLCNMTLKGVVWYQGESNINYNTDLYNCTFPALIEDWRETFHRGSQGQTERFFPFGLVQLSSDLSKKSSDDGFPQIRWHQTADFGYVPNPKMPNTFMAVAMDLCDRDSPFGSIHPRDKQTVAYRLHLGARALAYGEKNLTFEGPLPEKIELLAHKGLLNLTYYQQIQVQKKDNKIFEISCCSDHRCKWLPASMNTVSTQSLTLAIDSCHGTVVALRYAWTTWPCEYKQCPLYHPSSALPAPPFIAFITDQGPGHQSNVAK

Structure (SMILES) | inhibition
CCOC(=O)[C@]12CCCCC/C=C\1N(Cc1ccc(OC)cc1)C(=O)[C@H]2CC(=O)NCc1ccc(C)o1 | 4.67%
COc1ccc2c(c1)CN1CN(CCc3ccccc3)S(=O)(=O)CC21 (centres undefined) | -7.42%
CC1(C)CC(=O)C(N=Nc2ccc(S(=O)(=O)N3CCCCCC3)cc2)=C(O)C1 | -6.58%
CCn1c(CSc2ncccn2)nnc1SCC(=O)N1c2ccccc2CC1C (centres undefined) | 6.44%
CCn1c2ccccc2c2cc(NC(=O)CSc3nnc(-c4ccccc4)n3-c3ccc(C)cc3)ccc21 | 4.72%
O=C(Nc1ccccc1N1CCCC1)c1ccc(F)c(S(=O)(=O)N2CCOCC2)c1 | 20.5% (active)
Cc1ccc(N=C2NC(=O)/C(=C/C=C/c3ccco3)S2)cc1C | 27.6% (active)
CC(C)(C)OC(=O)NCc1cc(F)ccc1/C=C/S(=O)(=O)NCCc1ccccc1 | -1.86%
Cc1ccc(S(=O)(=O)N2CCC(C(=O)OCC(=O)N(C)c3ccccc3)CC2)cc1C | -1.79%
O=S1(=O)c2ccc(Br)cc2OC[C@H](Cc2ccccc2)N1Cc1cn(Cc2ccccc2)nn1 | 3.61%
COc1ccccc1OCC(=O)OCn1c(SC)nnc(C)c1=O | -6.49%
CCCCNC(=O)C[C@H]1C(=O)N(Cc2ccc(OC)cc2)C2=CCCC[C@@]21C(=O)OCC | -2.41%
C[C@H]1CCC/C=C/C(=O)c2c(O)cc(O)cc2CC(=O)O1 | 5.43%
CC(C)(C)c1cnnn1-c1ccc([N+](=O)[O-])cc1 | -4.05%
COc1ccc(CN(CCN2CCOCC2)C(=O)c2ccc(C)cc2)cc1OC | -2.14%
CC(=O)Nc1cccc(Nc2ccc(C#N)cc2)c1 | 7.95%
Clc1ccc(-n2c(COc3ccccc3)nnc2SCc2nc3ccccc3[nH]2)cc1 | -2.83%
Cc1ccc2c(c1)C1CN(C)CCC1N2C(=S)Nc1ccc(Cl)cc1Cl (centres undefined) | -1.14%
O=C(CSc1nc2ccccc2n1Cc1ccccc1)NNC(=S)Nc1ccccc1 | 2.33%
COc1ccc2nc(Nc3nc4cc5c(cc4s3)OCCO5)sc2c1 | 21.1% (active)
CC(C)CNC(=O)OCc1cn(Cc2ccc(F)cc2)nn1 | -8.33%
CNC(=S)N/N=C/c1cn(Cc2ccc(C)cc2)c2ccccc12 | 18.3% (active)
COc1ccc(-n2c(SCC(=O)NC3CCCC3)nnc2-c2ccncc2)cc1 | 6.27%
C#CCCN([C@H](C(=O)OC)C(C)C)S(=O)(=O)c1ccc(F)cc1Br | 0.24%

Reference: PubChem BioAssay AID1053197 (The Scripps Research Institute Molecular Screening Center, 2014)
